Compounds without any hit were thinned out: in the full panel of roughly 83,000, 20% have a hit.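 Single-dose data. Exposure time 48 hours. Values below 10 considered active.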 Values without a mark were called inactive.

This experiment relates to NCI-H226 lung. Briefly: NCI-60 one-dose screen, 48 h (100 = growth as untreated, 0 = no growth, -100 = all killed). Particulars: 10 µM unless noted.
With `CCCCCCNc1cc(C)nc2ccc(OC)cc12`, the growth is 61.5%.
In the case of `Cc1ccc(C)c2c1C(=O)OC2=O`, the growth is 98.4%.
For `CCN(CC)CCCNC(=O)c1ccc(N)cc1O`, the growth was 87.9%.
Regarding `O=[N+]([O-])c1ccc(-c2cc3c(Nc4ccc(OCc5cccc(Cl)c5)c(Cl)c4)ncnc3s2)cc1`, the growth was 92.2%.
With `COC(=O)Nc1nc2ccc(C(=O)C3CC3)cc2[nH]1`, the growth was 149%.
Then `CCOC(=O)C(O)C(O)(c1ccccc1)c1ccccc1` (stereo unspecified), with 90.2%.
For the compound `N#Cc1cnn2c(-c3ccc(Cl)cc3)nc(NC3CC3)nc12`, the growth was 97.4%.
As to `O=C(C[C@@]1(O)C(=O)Nc2c(Cl)ccc(Cl)c21)c1ccc(C2CC2)cc1`, the growth was 46.4%.
As to `CN(CCC(=O)/C(=C\c1ccccc1)c1ccc(Cl)cc1)Cc1ccccc1`, the growth is 65.6%.
Take `CC1=NN(c2cccc(Cl)c2)C(=O)/C1=C\c1cn(CC(O)CN2CCCCC2)c2ccccc12` (stereo unspecified): the growth was 96.8%.
As for `O=C(NCOC(O)C(Cl)(Cl)Cl)NCOC(O)C(Cl)(Cl)Cl` (stereo unspecified), the figure is 95.7%; as for `Cc1nn(-c2ccccc2)c2c1C(c1ccc([N+](=O)[O-])cc1)C(C#N)=C(N)O2` (stereo unspecified), 99.3%; as for `O=[N+]([O-])c1ccccc1C(O)Cc1ccc2ccccc2n1` (stereo unspecified), 83.5%.
As to `N#Cc1cnn2c(-c3ccc(Cl)cc3)nc(NCCc3ccccc3)nc12`, the growth is 105%.
Then `CCOC(=O)C(=CNc1ccccc1[N+](=O)[O-])C(=O)OCC`, with 88.1%; and `Cc1ccc(NSc2ccccc2[N+](=O)[O-])cc1`, with 65.5%.
